# About 3,200 (1.1%) of roughly 300,000 compounds were called active. The sample holds actives, similar compounds and a random draw of the others, so the mix is not that of the screen. Rule as the data show it: active = inhibition above about 75%; inconclusive = no clear call, values can overlap the other calls; inactive = below that; tested in HMLE shEcad cells.
# Experiment: cancer stem cell viability inhibitors, primary screen, luminescence (AID 2717)
# Conditions: cancer stem cell-like cells viability, at 7.5 µM, active compounds read high
row,Compound,inhibition
1,Cc1ccc(-c2csc(-c3cc(C)on3)n2)cc1,-0.292% (inactive)
2,COc1cc2c(-c3ccc4c(c3)OCO4)c(-c3ccsc3)oc(=O)c2cc1OC,8.35% (inactive)
3,COc1ccc2sc(-c3ccc(N(C)C)cc3)c(C#CCO)c2c1,113% (active)
4,CN(CC(=O)NCCc1ccc(S(N)(=O)=O)cc1)CC(=O)Nc1ccc(Cl)cc1,-12.5% (inactive)
5,COc1cc(OC)cc(-c2c(-c3cccs3)c3cc(-c4ccc(OC)nc4)ccc3n2C)c1,30.1% (inactive)
6,Cc1cc(C)c(S(=O)(=O)N2CCC(C(=O)OCc3c(C)noc3C)CC2)c(C)c1,1.55% (inactive)
7,CC1Sc2ccc(C(=O)NCc3ccccc3Cl)cc2NC1=O (stereo not drawn),-22.7% (inactive)
8,O=S(=O)(Nc1ccc(OC(F)(F)F)cc1)c1cccc2nonc12,-7.85% (inactive)
9,CC1=NN(c2ccc(Cl)c(C(=O)O)c2)C(=O)/C1=C/c1ccc(-c2ccccc2[N+](=O)[O-])o1,12.7% (inactive)
10,COc1ccccc1C(=O)NCC(=O)OCC(=O)NNC(=O)c1ccc(Br)cc1,-1.35% (inactive)
11,CCCCn1c(CN2CCN(CCO)CC2)nc2ccccc21,-13.9% (inactive)
12,Cc1ccc(C)c(S(=O)(=O)N2CCN(c3ncnc4sccc34)CC2)c1,101% (active)
13,COc1cc(OC)cc(-c2nnc(N(C)C(=O)c3ccncc3)s2)c1,-13.2% (inactive)
14,N#Cc1ccc(CN2CCN(CC(=O)Nc3ccccc3C(=O)NC3CC3)CC2)cc1,-9.82% (inactive)
15,Cc1ccc(-c2nc(C#N)c(NCCCn3ccnc3)o2)cc1,-10.2% (inactive)
16,Cn1cccc1C(=O)OCC(=O)NCCc1ccccc1,6.32% (inactive)
17,Cc1ccc(C(=O)Nc2nc3ccc(Cl)cc3s2)o1,18.8% (inactive)
18,COc1ccccc1-c1sc2ccccc2c1-c1ccc(Br)nc1,31.6% (inactive)
19,c1ccc(-c2cc(N3CCCCC3)c3ccccc3n2)cc1,38.6% (inactive)
20,CSc1ncccc1C(=O)Nc1cccc(S(=O)(=O)N2CCOCC2)c1,-12.8% (inactive)

row,Compound,inhibition
1,COCCCNC(=O)CSc1nc2ccc(N3CCOCC3)cc2c(=O)n1CCc1ccccc1,20.5% (inactive)
2,CCN(C(=O)CSc1nnnn1-c1ccc(OC)cc1)C1CCS(=O)(=O)C1 (stereo not drawn),-11.6% (inactive)
3,Cc1ccc(OCc2nc3ccccc3n2C)cc1,-4.74% (inactive)
4,O=C1c2cccc3cc(Br)cc(c23)C(=O)N1Nc1ccccc1,6.61% (inactive)
5,CCCCC(=O)Nc1ccc(C(=O)Nc2cc(C(F)(F)F)ccc2Cl)cc1,5.17% (inactive)
6,O=C(O)CC1=C(Nc2ccccc2)C(=O)N(c2ccccc2)C1c1ccc(Cl)cc1 (stereo not drawn),9.27% (inactive)
7,O=C(C[C@@H]1C/C=C\CCC(=O)OC[C@@H]2CCCN2C1=O)NCCO,-0.206% (inactive)
8,Cc1cccc(NC(=O)CN2CCN(C(=O)C3CCN(C(=O)/C=C/c4ccccc4)CC3)CC2)c1C,-8.71% (inactive)
9,O=C(OCC(=O)c1cccs1)C1=COCCO1,-0.0949% (inactive)
10,O=C(CSc1ncnc2sccc12)NC1CCS(=O)(=O)C1 (stereo not drawn),-16.5% (inactive)
11,CC1(C)Cc2ccccc2/C(=C/C(=O)c2ccccc2)N1,78.5% (active)
12,Cc1cccc(N2CCN(C(=O)c3cccc(N4C(=O)C5C6C=CC(C6)C5C4=O)c3)CC2)c1C (stereo not drawn),26.5% (inactive)
13,CCN(C(=O)COC(=O)c1ccccc1O)c1cccc2ccccc12,-18.3% (inactive)
14,CCCc1cc(=O)[nH]c(SCC(=O)c2cc(C)n(CCC)c2C)n1,-3.32% (inactive)
15,Cc1nnsc1C(=O)N/N=C/c1ccccc1Cl,-13.9% (inactive)
16,FC(F)(F)c1cccc(NC(=S)Nc2cccc(Cl)c2)c1,52.9% (inactive)
17,CN1CCN(C2Cc3ccc(Cl)cc3Sc3ccc(F)cc32)CC1 (stereo not drawn),101% (active)
18,COc1ccc(CCNC(=O)CSc2nc3[nH]ncc3c(=O)n2-c2cccc(C(F)(F)F)c2)cc1OC,-2.41% (inactive)
19,CCC(C)(C)c1ccc(Oc2ccc(NC(=O)COC(=O)C3=COCCO3)cc2)cc1,103% (active)
20,CC(=O)Nc1ccc(S(=O)(=O)Nc2ccc(N3CCCCC3)cc2)cc1,21.5% (inactive)

row,Compound,inhibition
1,C/C(N)=C(/C#N)C(=O)COC(=O)c1cc(-c2ccc(C)cc2)nc2ccccc12,101% (active)
2,COc1ccc(C=Nc2cccc3ncccc23)cc1,-1.64% (inactive)
3,CC1=NN(c2ccccc2)C(=O)C1C(=O)c1ccc([N+](=O)[O-])cc1 (stereo not drawn),-1.87% (inactive)
4,CC(=O)Oc1ccccc1C(=O)Nc1ncc([N+](=O)[O-])s1,76.2% (active)
5,O=[N+]([O-])c1cc(S(=O)(=O)NCCc2ccccn2)ccc1Cl,-19.2% (inactive)
6,COc1ccc(C2CC(c3cccs3)=NN2c2ccccc2)cc1 (stereo not drawn),4.92% (inactive)
7,O=C1c2ccccc2NC(c2ccc(-c3cccc(Cl)c3)o2)N1O (stereo not drawn),85.5% (active)
8,N#Cc1c(-c2ccccc2)nc(SCc2cccc(C(F)(F)F)c2)[nH]c1=O,105% (active)
9,CCN(C(=O)COC(=O)CCC(=O)c1cccs1)C1CCCCC1,-3.12% (inactive)
10,CCOC(=O)/C(=C\c1ccc([N+](=O)[O-])cc1)C(=O)c1cc(C(C)=O)c(Nc2ccccc2)s1,88.4% (active)
11,Cc1cc(N2CCCC2)ccc1NC(=O)COc1ccc(Cl)cc1,-10.1% (inactive)
12,S=c1[nH]nc(-c2cccnc2)n1/N=C/C(Cl)=C\c1ccccc1,8.61% (inactive)
13,COc1cccc2sc3cc(NCC[C@@H]4CCCN4C)ccc3c(=O)c12,6.75% (inactive)
14,COc1ccc(S(=O)(=O)N2CCN(C(C)C(=O)Nc3ccc(C(C)C)cc3)CC2)cc1 (stereo not drawn),-10.6% (inactive)
15,O=C(O)/C=C/C(=O)Nc1ccc(F)cc1F,-20.2% (inactive)
16,CN(CC(=O)NCCc1ccc(S(N)(=O)=O)cc1)CC(=O)Nc1ccc(F)c(F)c1F,-16.9% (inactive)
17,CSc1ccc(/C=N\NC(=O)COc2ccc(Cl)cc2Br)cc1,-0.83% (inactive)
18,O=C1NC(=Nc2ccc(Cl)cc2)SC1Cc1cccc(Cl)c1Cl (stereo not drawn),76.5% (active)
